Laboratory results taken from paper PMC11574364.

What was measured:
Test in all cases: protein domain microarray probed with biotinylated miRNA; Domain array: 20 mM Tris-HCl pH 7.4, 200 mM KCl, 0.2 mM EDTA, 0.05% NP40, 2 ug/ul heparin, overnight 4 C. ORF array: PBS pH 7.0 with RNase inhibitor, 100 ng RNA; high values mean tight binding
Conditions in all cases: ssRNA
RBM7 = target: T1, RBM7 (Homo sapiens, UniProt Q9Y580)
T1 sequence: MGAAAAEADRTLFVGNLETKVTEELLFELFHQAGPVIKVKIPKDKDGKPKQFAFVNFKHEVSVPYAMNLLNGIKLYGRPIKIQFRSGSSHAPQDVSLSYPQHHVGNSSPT

RNPC2 = target: T2, RNPC2 (Homo sapiens, UniProt Q14498)
T2 sequence: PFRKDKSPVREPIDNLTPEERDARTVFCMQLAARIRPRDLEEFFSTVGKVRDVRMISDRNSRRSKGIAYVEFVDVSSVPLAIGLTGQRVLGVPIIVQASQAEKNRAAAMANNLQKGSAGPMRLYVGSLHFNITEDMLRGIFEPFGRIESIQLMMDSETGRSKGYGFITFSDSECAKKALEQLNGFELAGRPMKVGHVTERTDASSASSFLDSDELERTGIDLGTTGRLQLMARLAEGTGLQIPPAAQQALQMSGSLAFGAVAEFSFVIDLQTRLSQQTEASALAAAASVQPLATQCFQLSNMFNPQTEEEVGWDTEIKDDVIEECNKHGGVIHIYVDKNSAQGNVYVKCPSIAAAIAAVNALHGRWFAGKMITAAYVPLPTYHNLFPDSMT

RBM12B(4) = target: T3, RBM12B(4) (Homo sapiens, UniProt Q8IXT5)
T3 sequence: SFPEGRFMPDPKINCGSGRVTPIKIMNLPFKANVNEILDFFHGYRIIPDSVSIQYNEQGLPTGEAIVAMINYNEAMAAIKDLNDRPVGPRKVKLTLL

RED1(1)/ADARB1 = RED1(1)/ADARB1 (Homo sapiens, UniProt P78563)
SON = target: T4, SON (Homo sapiens, UniProt P18583)
T4 sequence: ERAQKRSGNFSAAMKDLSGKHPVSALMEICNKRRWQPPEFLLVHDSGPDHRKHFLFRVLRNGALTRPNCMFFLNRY

KHDRBS1 = KHDRBS1 (Homo sapiens, UniProt Q07666)
RBM3 = RBM3 (Homo sapiens, UniProt P98179)
YTHDF3 = target: T5, YTHDF3 (Homo sapiens, UniProt Q7Z739)
T5 sequence: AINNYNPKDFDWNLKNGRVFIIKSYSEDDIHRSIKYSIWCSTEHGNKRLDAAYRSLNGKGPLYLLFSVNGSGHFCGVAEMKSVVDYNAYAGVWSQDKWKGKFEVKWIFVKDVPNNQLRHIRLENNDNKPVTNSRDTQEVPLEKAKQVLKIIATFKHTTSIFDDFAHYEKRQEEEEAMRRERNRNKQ

NOVA2(1-2) = target: T6, NOVA2(1-2) (Homo sapiens, UniProt Q9UNW9)
T6 sequence: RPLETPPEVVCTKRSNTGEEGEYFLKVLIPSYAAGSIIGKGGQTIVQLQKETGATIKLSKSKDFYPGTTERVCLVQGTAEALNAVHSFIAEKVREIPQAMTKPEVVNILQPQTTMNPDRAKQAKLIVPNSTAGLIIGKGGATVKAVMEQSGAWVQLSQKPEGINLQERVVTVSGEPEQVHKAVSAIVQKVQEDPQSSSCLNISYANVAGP

SFRS4 = target: T7, SFRS4 (Homo sapiens, UniProt Q08170)
T7 sequence: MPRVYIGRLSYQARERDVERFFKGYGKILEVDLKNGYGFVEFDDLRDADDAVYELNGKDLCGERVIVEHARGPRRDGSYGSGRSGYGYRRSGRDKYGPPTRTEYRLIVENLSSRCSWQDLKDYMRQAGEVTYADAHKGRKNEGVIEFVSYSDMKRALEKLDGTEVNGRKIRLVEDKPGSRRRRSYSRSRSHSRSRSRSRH

RBM5 = target: T8, RBM5 (Homo sapiens, UniProt P52756)
T8 sequence: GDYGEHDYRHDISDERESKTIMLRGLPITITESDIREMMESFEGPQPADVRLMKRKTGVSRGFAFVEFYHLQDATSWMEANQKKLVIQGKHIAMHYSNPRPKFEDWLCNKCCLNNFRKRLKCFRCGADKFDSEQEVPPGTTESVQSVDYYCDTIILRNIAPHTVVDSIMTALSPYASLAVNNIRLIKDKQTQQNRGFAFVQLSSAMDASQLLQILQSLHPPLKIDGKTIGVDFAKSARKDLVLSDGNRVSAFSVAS

RKHD4(1-2) = target: T9, RKHD4(1-2) (Homo sapiens, UniProt A1L020)
T9 sequence: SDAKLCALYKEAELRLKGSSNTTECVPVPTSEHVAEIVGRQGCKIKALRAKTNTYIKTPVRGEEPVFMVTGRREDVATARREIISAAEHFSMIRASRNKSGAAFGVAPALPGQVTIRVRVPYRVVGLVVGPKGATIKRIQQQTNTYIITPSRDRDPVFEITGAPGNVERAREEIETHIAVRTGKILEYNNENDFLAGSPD

SRP46 = target: T10, SRP46 (Homo sapiens, UniProt Q9BRL6)
T10 sequence: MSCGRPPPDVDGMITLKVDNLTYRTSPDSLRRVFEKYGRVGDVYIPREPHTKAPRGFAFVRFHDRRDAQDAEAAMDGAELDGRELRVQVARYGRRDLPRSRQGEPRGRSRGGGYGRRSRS

PPIE = PPIE (Homo sapiens, UniProt Q9UNP9)
ADAD1 = ADAD1 (Homo sapiens, UniProt Q96M93)
SFRS5 = target: T11, SFRS5 (Homo sapiens, UniProt Q13243)
T11 sequence: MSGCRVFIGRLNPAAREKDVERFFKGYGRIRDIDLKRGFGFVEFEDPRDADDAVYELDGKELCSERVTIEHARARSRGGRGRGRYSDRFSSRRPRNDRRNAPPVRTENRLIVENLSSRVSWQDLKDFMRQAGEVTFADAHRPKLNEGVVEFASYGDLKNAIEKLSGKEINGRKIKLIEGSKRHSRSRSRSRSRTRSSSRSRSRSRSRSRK

RBMXL2 = RBMXL2 (Homo sapiens, UniProt O75526)
ANKHD1 = target: T12, ANKHD1 (Homo sapiens, UniProt Q8IWZ3)
T12 sequence: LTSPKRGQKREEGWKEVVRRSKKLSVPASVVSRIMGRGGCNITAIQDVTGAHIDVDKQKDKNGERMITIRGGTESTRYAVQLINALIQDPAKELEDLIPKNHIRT

RBM34 = target: T13, RBM34 (Homo sapiens, UniProt P42696)
T13 sequence: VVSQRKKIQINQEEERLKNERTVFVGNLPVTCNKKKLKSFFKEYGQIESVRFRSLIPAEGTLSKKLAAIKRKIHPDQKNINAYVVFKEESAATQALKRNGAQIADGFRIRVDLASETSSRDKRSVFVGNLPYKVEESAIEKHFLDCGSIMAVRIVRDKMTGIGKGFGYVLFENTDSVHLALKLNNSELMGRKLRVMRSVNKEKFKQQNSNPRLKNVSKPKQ

PRPF8 = PRPF8 (Homo sapiens, UniProt Q6P2Q9)
Sequence of PRPF8 (Q6P2Q9 965-1100): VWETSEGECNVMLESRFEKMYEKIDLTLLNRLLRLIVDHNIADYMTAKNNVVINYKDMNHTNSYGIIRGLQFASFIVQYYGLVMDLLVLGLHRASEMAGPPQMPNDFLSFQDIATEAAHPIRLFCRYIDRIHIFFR

Sequence of RBM3 (P98179 1-110): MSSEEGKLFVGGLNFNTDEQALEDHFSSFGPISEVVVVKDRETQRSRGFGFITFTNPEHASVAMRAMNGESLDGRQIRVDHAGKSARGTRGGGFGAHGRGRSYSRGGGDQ
Sequence of RBMXL2 (O75526 1-110): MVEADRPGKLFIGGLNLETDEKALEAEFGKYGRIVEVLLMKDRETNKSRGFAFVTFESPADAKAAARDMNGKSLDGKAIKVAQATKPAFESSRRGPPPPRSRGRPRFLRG
Sequence of ADAD1 (Q96M93 77-182): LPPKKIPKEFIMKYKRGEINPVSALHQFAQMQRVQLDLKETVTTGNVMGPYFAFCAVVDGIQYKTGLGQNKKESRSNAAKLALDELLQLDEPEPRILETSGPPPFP
Sequence of PPIE (Q9UNP9 1-110): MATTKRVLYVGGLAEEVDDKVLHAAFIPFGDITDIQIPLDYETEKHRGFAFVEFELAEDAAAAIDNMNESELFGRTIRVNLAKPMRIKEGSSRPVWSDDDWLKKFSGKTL
Sequence of KHDRBS1 (Q07666 85-210): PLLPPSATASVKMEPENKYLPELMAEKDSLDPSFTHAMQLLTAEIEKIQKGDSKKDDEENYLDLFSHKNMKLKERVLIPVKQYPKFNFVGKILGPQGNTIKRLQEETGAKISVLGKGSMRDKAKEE

Row | Sequence | binding signal (RBM7) [fluorescence intensity] | binding signal (RNPC2) [fluorescence intensity] | binding signal (RBM12B(4)) [fluorescence intensity] | binding signal (RED1(1)/ADARB1) [fluorescence intensity] | binding signal (SON) [fluorescence intensity] | binding signal (KHDRBS1) [fluorescence intensity] | binding signal (RBM3) [fluorescence intensity] | binding signal (YTHDF3) [fluorescence intensity] | binding signal (NOVA2(1-2)) [fluorescence intensity] | binding signal (SFRS4) [fluorescence intensity] | binding signal (RBM5) [fluorescence intensity] | binding signal (RKHD4(1-2)) [fluorescence intensity] | binding signal (SRP46) [fluorescence intensity] | binding signal (PPIE) [fluorescence intensity] | binding signal (ADAD1) [fluorescence intensity] | binding signal (SFRS5) [fluorescence intensity] | binding signal (RBMXL2) [fluorescence intensity] | binding signal (ANKHD1) [fluorescence intensity] | binding signal (RBM34) [fluorescence intensity] | binding signal (PRPF8) [fluorescence intensity]
1 | AGAGGUAGUAGGUUGCAUAGUU | 36.3 ± 3 | 27 ± 3 | 23.2 ± 2.64 | 152 ± 6.66 | 20.1 ± 1.45 | 21.6 ± 3.36 | 2295 ± 10 | 60.7 ± 7.12 | 151 ± 5.8 | 238 ± 11.7 | 1310 ± 32.6 | 1980 ± 164 | 1390 ± 35.5 | 817 ± 64.4 | 65 ± 1.55 | 151 ± 12.7 | 2569 ± 8.99 | 37.7 ± 0.622 | 148 ± 10.7 | –
2 | UGAGGUAGUAGGUUGUAUGGUU | 45.27 ± 0.0778 | 43.3 ± 11.8 | 62 ± 3.02 | 151 ± 4.54 | 23.9 ± 4.74 | 25.6 ± 0.417 | 1642 ± 12.9 | 117 ± 1.29 | 26.8 ± 4.61 | 206 ± 51.4 | 930 ± 19.2 | 1640 ± 102 | 1040 ± 52.8 | 958 ± 40.9 | 97.885 ± 0.0354 | 155 ± 8.02 | 1440 ± 338 | 53.6 ± 1.31 | 153 ± 25.5 | 22 ± 1.98
3 | UAGCUUAUCAGACUGAUGUUGA | – | – | – | – | – | – | 409 ± 132 | – | – | – | 21.2 ± 2.33 | 932 ± 115 | 41.5 ± 2.43 | 91.8 ± 5.98 | – | – | 826.37 ± 0.587 | – | – | –
4 | UGAGGUAGUAGGUUGUGUGGUU | 50.2 ± 0.997 | 80.9 ± 8.52 | 50.1 ± 2.09 | 230 ± 23.8 | 24.3 ± 4.36 | 28.3 ± 5.26 | 1550 ± 33.7 | 129 ± 9.2 | 40.2 ± 2.14 | 339 ± 8.46 | 858 ± 19.2 | 1430 ± 37.1 | 1046 ± 4.09 | 1030 ± 108 | 157 ± 3.28 | 215 ± 3.13 | 1610 ± 44.5 | 101 ± 1.94 | 228 ± 3.75 | –
5 | CAGUGCAAUGAUGAAAGGGCAU | 34 ± 2.81 | – | 38.8 ± 4.95 | 67.57 ± 0.354 | – | 25.1 ± 9.81 | 1390 ± 40.6 | 52.8 ± 5.03 | 71.4 ± 9.69 | 236 ± 1.78 | 593 ± 12.6 | 1280 ± 81.8 | 797 ± 34.1 | 451 ± 19.3 | 44.5 ± 2.96 | 151 ± 10.5 | 1800 ± 20.8 | 27.3 ± 0.926 | 102 ± 9.41 | 31.6 ± 16.2
6 | UGAGGUAGUAGGUUGUAUAGUU | 22.1 ± 0.665 | – | – | 40.73 ± 0.318 | – | 22.6 ± 1.88 | 669 ± 18.7 | 30 ± 0.891 | – | 20.4 ± 3.62 | 356 ± 13.4 | 1130 ± 28.7 | 208 ± 90.3 | 232 ± 2.04 | 23.1 ± 6.46 | – | 867 ± 9.01 | 21.6 ± 2.06 | 40.9 ± 12.8 | 25.3 ± 8.73
